Hits are enriched below; roughly 21% of the tested compounds scored in any of these assays.
Pf growth 96h: P. falciparum growth inhibition at 96 hour, primary screen for plastid delayed-death inhibitors; 320,000 tested, 6.9% active; P. falciparum luciferase reporter growth, 96 h; Potency, µM (series often up to 28.7 µM), usual class: inhibitors
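Infected RBCs, 2% Hct / 0.05% parasitemia final; luciferase-reporter P. falciparum; cpd 96 h, 37 C, 5% CO2; luciferase detection reagent; luminescence.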
Shiga inhibitor: inhibitors of Shiga toxin in Vero cells; Vero cells, Shiga toxin protein synthesis inhibition reporter; inhibition, % at 38.7 µM; 290,000 tested, 9.2% active; in the data active = inhibition mostly above about 28%, no sharp cut-off; inactive = mostly below about 43%
Pf growth 48h: P. falciparum growth inhibition at 48 hours (one generation). P. falciparum luciferase growth in erythrocytes, 48 h. Potency, µM (titrated, usually from 28.7 µM), usual class: inhibitors. 310,000 tested, 5.9% active
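Parasite viability was followed by luminescence of a genomically integrated firefly luciferase. Cultures held 0.1% parasitemia at 2% hematocrit (final), incubated under 5% CO2 at 37 C.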
NS1 inh: inhibitors of influenza NS1 protein function; AID 2326; Potency, µM (highest dose often 46.1 µM); 270,000 tested, 0.4% active; calls by dose curve; note: actives are rising curves; nearly all actives have a fitted effect of over 50% in size
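Compounds were scored for reversing the slow growth caused by influenza A NS1 in S. cerevisiae, measured by optical density at 600 nm. Assay medium contained 2% galactose at pH 6.0; NS1-free yeast of the same strain were the positive control.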
CHX counter: affects cycloheximide protein synthesis inhibition readout, counter-screen; cell reporter, cycloheximide protein synthesis inhibition counterscreen; max response, %; 300,000 tested, 12% active; in the data active = max response mostly above about 13%, no sharp cut-off; inactive = mostly below about 14%; note: read at 38.3 µM for the half of the compounds with a filed dose
Hits are given with their value; 0 = inactive; ? = inconclusive; - = no result shown; [ ] = remark or other dose. Unless noted, calls come from the whole dose curve; as a rule, active = well fitted inhibition curve with a large enough effect; inconclusive = small, poorly fitted or top-dose-only effect, or another doubt; inactive = no such curve, though single readings can be large or run the other way.

SMILES	Pf growth 96h	Shiga inhibitor	Pf growth 48h	NS1 inh	CHX counter
O=[N+]([O-])c1cccc(NC(=S)N2CCCC2)c1	?	0	0	0	0
O=S(=O)(c1ccc(OCC(O)CNC23CC4CC(CC(C4)C2)C3)c(Cl)c1)N1CCOCC1 (configuration not stated)	?	0	10µM	0	0
O=S(=O)(NCC(O)c1ccccc1)c1cc(Cl)sc1Cl (configuration not stated)	0	25	?	0	0
CCSC1=N/C(=C\c2ccc(OC)cc2)C(=O)N1	0	46	0	0	28
CC(C)OC(=O)CSc1nnc(-c2cnccn2)n1-c1ccc(Cl)cc1	14.7µM	0	?	0	0
CN(C)S(=O)(=O)c1ccc(Cl)c(NC(=O)CN2C(=O)NC3(CCCC3)C2=O)c1	0	0	0	0	0
Cc1cc(/C=C(/C#N)C(=O)Nc2ccccc2)c(C)n1-c1cccnc1	?	0	0	0	43
Fc1ccc(-c2noc(-c3ccc4c(c3)CCO4)n2)cc1	0	76.6	0	0	55.9
CCOc1ccc(Nc2oc(-c3cccs3)nc2C#N)cc1	0	0	?	0	0
Cc1csc(Nc2ccccc2)[n+]1C	0	0	0	-	36
Cc1cc(C(C)(C)C)oc1C(=O)N(CC(=O)NC1CCCC1)Cc1ccccc1Cl	9.3µM	0	?	0	0
CN1CCC=C(C(=O)N2c3ccccc3Sc3ccc(Cl)cc32)C1	?	0	?	0	0
CCOc1ccc(-c2nnc3sc(COc4ccccc4)nn23)cc1	12µM	0	0	0	0
CN[C@@H]1C[C@@H](c2ccc(Cl)c(Cl)c2)c2ccccc21	13µM	0	15µM	0	0
CC(C)Oc1ccc(S(=O)(=O)N2CCOCC2)cc1NC(=O)c1cc([N+](=O)[O-])ccc1N1CCOCC1	11.7µM	-	13.1µM	-	-
CN(C(=O)c1ccc2c(c1)C(=O)N(CCC1=CCCCC1)C2=O)C1CCCCC1	10µM	0	-	0	0
CC(C)(C)NC(=O)C(=O)N/N=C/c1cccs1	0	67.4	0	0	37.3
Nc1nnnn1/N=C/c1ccc(N2CCCCC2)c([N+](=O)[O-])c1	?	62.7	0	0	37.6
CC(=O)Nc1ccc(S(=O)(=O)c2ccc(N)cc2)cc1N	0	0	-	0	0
Cc1c(CC(=O)NCCCO)c(=O)oc2cc3c(cc12)CCC(C)(C)O3	0	0	0	0	0
CCCCN(C)c1c(N2CCC(C(=O)OCC)CC2)c(=O)c1=O	0	0	0	0	0
COC(=O)c1cc(NC(=O)c2cccc(C(F)(F)F)c2)c(=O)oc1C	0	0	0	0	0
CC(C)c1ccc(N=Cc2c(O)c3ccccc3oc2=O)cc1	0	64	0	0	60
COc1cccc(-n2nc(-c3ccnn3-c3ccc(F)cc3)c(=O)n(C)c2=O)c1	11.7µM	0	-	0	0
O=C(CNC(=O)c1cccs1)N/N=C/c1ccccc1[N+](=O)[O-]	0	0	0	0	0
SMILES	Pf growth 96h	Shiga inhibitor	Pf growth 48h	NS1 inh	CHX counter
CCC(=O)OCC(=O)[C@@]1(OC(=O)CC)[C@@H](C)C[C@@H]2[C@H]3CCC4=CC(=O)C=C[C@]4(C)[C@@]3(F)[C@@H](O)C[C@@]21C	-	0	-	-	0
CC(C)n1nnnc1SCC(=O)N1CCN(Cc2ccc3c(c2)OCCO3)CC1	10.4µM	-	11.7µM	-	-
Cc1cc(=O)oc2cc(NC(=O)c3cc4ccccc4o3)ccc12	-	0	0	0	0
COc1ccc(-c2csc(C3=C(O)CN(Cc4ccc(Cl)cc4)C3=N)n2)cc1OC	-	0	?	0	0
Cn1c(NC(=O)c2cc(Br)ccc2Cl)cc(=O)n(C)c1=O	?	0	-	0	0
O=C(CC(c1ccccc1)c1cc(Br)ccc1O)N1CCCCC1 (configuration not stated)	?	0	13µM	0	0
O=S(=O)(Nc1nc2ccccc2nc1N1CCN(c2ccccn2)CC1)c1ccc(Cl)cc1	-	0	0	0	15
COc1ccc(NC(=O)c2sc3cc(C(F)(F)F)cnc3c2-c2cccs2)cc1	12µM	0	-	0	0
Cc1ccc(C2=Nc3ccc(Br)cc3C(c3ccncc3)=NN2)cc1	0	0	?	0	28.4
Cc1ccc(C(C(=O)NCc2ccco2)N(C(=O)CNC(=O)c2cccs2)c2ccc(C)cc2C)cc1 (configuration not stated)	?	68	?	0	16
CCC1CCc2sc(C(=O)NCC(c3ccc(OC)cc3)N3CCOCC3)cc2C1 (configuration not stated)	?	-	11.7µM	-	-
COc1ccc(OC)c(S(=O)(=O)N2CCC(C(=O)NCC3CCCO3)CC2)c1 (configuration not stated)	0	0	0	0	0
NS(=O)(=O)c1ccc(NC(=S)Nc2nn(Cc3ccc(Cl)cc3Cl)cc2Cl)cc1	?	0	0	0	0
Cc1cccc(C(=O)Nc2cc(=O)n(C)c(=O)n2C)c1	0	0	0	0	0

Bioassay records deposited in PubChem BioAssay by National Center for Advancing Translational Sciences (NCATS).
